Experimental data taken from PubChem BioAssay AID1159580 (chemical genetic matrix, 2015).
Values joined by “and” are separate entries in the source; they are usually repeats but may differ in a detail not shown here. Identical values can stand only once. In all, about 5,500 compounds went through this assay and about 2,000 (36%) were called active. Roughly 18% stayed inconclusive and do not appear here. Cut-off read from the data, not from the text of the source: active = normalized growth mostly below about 0.91 (no sharp cut-off); inconclusive = no clear call, values can overlap the other calls; inactive = mostly above about 0.92. Some of the results follow.

Test: chemical genetic growth profiling, strain panel (AID 1159580);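 note: tested at 20 µM; growth read once vehicle control cultures reached saturation at 30 °C; 1 = growth at the plate median or of vehicle wells; lower values mean less growth of the strain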
Details: S. cerevisiae deletion strains, growth OD

Measured: normalized growth

Nc1ccc(S(=O)(=O)Nc2cnc3ccccc3n2)cc1
inactive: locus YAL013W, strain DEP1, stronger effect = lower value 0.994 | locus YAL021C, strain ccr4, stronger effect = lower value 1.01 | locus YAL026C, strain drs2, stronger effect = lower value 1 | locus YAL030W, strain snc1, stronger effect = lower value 1.02 | locus YBL061C, strain skt5, stronger effect = lower value 1 | locus YBR009C, strain hhf1, stronger effect = lower value 0.973 | locus YBR021W, strain FUR4, stronger effect = lower value 0.999 | locus YBR023C, strain chs3, stronger effect = lower value 1.02 | locus YBR171W, strain sec66, stronger effect = lower value 1.02 | locus YBR229C, strain ROT2, stronger effect = lower value 0.957 | locus YBR231C, strain swc5, stronger effect = lower value 1.01 | locus YBR279W, strain paf1, stronger effect = lower value 1.01 | locus YCL011C, strain gbp2, stronger effect = lower value 1.01 | locus YCL016C, strain dcc1, stronger effect = lower value 1 | locus YCL029C, strain bik1, stronger effect = lower value 0.983 | locus YCL061C, strain MRC1, stronger effect = lower value 1.02 | locus YCL069W, strain vba3, stronger effect = lower value 1.02 | locus YCR088W, strain abp1, stronger effect = lower value 1.01 | locus YDL005C, strain med2, stronger effect = lower value 1.02 | locus YDL035C, strain GPR1, stronger effect = lower value 1 | locus YDL040C, strain nat1, stronger effect = lower value 1.01 | locus YDL074C, strain BRE1, stronger effect = lower value 0.977 | locus YDL101C, strain DUN1, stronger effect = lower value 0.989 | locus YDL134C, strain PPH21, stronger effect = lower value 1.01 | locus YDL185W, strain tfp1, stronger effect = lower value 0.974 | locus YDL192W, strain arf1, stronger effect = lower value 0.973 | locus YDR001C, strain nth1, stronger effect = lower value 1.02 | locus YDR069C, strain doa4, stronger effect = lower value 1.03 | locus YDR101C, strain arx1, stronger effect = lower value 1 | locus YDR137W, strain rgp1, stronger effect = lower value 0.993 | locus YDR150W, strain NUM1, stronger effect = lower value 0.991 | locus YDR159W, strain sac3, stronger effect = lower value 0.955 | locus YDR162C, strain NBP2, stronger effect = lower value 0.999 | locus YDR195W, strain ref2 1.01 | locus YDR297W, strain sur2, stronger effect = lower value 1.02 | locus YDR318W, strain mcm21, stronger effect = lower value 0.995 | locus YDR334W, strain swr1, stronger effect = lower value 1.02 | locus YDR335W, strain msn5, stronger effect = lower value 1.01 | locus YDR388W, stronger effect = lower value 0.986 | locus YDR392W, strain spt3, stronger effect = lower value 0.942 | locus YDR502C, strain sam2, stronger effect = lower value 0.978 | locus YEL003W, strain gim4, stronger effect = lower value 1.02 | locus YEL037C, strain rad23, stronger effect = lower value 1.01 | locus YEL061C, strain CIN8 (second series), stronger effect = lower value 1.01 | locus YEL061C, strain CIN8, stronger effect = lower value 0.981 | locus YER015W, strain faa2, stronger effect = lower value 1 | locus YER016W, strain bim1, stronger effect = lower value 0.962 | locus YER110C, stronger effect = lower value 0.981 | locus YER111C, strain swi4, stronger effect = lower value 1.02 | locus YER155C, strain BEM2 (second series), stronger effect = lower value 0.981 | locus YER155C, strain BEM2, stronger effect = lower value 0.996 | locus YER167W, strain BCK2, stronger effect = lower value 0.993 | locus YFR010W, strain ubp6, stronger effect = lower value 1.04 | locus YGL078C, strain dbp3, stronger effect = lower value 0.99 | locus YGL086W, strain mad1, stronger effect = lower value 0.983 | locus YGL167C, strain pmr1, stronger effect = lower value 1.01 | locus YGL173C, strain kem1, stronger effect = lower value 1.01 | locus YGL227W, strain vid30, stronger effect = lower value 1.02 | locus YGL240W, strain doc1, stronger effect = lower value 1.03 | locus YGL248W, strain PDE1, stronger effect = lower value 0.972 | locus YGL253W, strain hxk2, stronger effect = lower value 1.02 | locus YGR135W, strain pre9, stronger effect = lower value 0.992 | locus YGR252W, strain gcn5, stronger effect = lower value 0.988 | locus YHR013C, strain ard1, stronger effect = lower value 1 | locus YHR027C, strain rpn1, stronger effect = lower value 1.01 | locus YHR030C, strain SLT2, stronger effect = lower value 1 and 0.974 | locus YHR079C, strain IRE1 (second series), stronger effect = lower value 0.989 | locus YHR079C, strain IRE1, stronger effect = lower value 0.957 | locus YHR094C, strain hxt1, stronger effect = lower value 0.985 | locus YHR129C, strain ARP1, stronger effect = lower value 0.989 | locus YHR142W, strain chs7, stronger effect = lower value 1.05 | locus YHR200W, strain rpn10, stronger effect = lower value 0.967 | locus YIL066C, strain RNR3, stronger effect = lower value 0.978 | locus YIL073C, strain SPO22, stronger effect = lower value 1.02 | locus YIL125W, strain kgd1, stronger effect = lower value 0.981 | locus YIR030C, strain dcg1, stronger effect = lower value 0.981 | locus YJL092W, strain hpr5, stronger effect = lower value 0.996 | locus YJL095W, strain BCK1 (second series), stronger effect = lower value 1.02 | locus YJL095W, strain BCK1, stronger effect = lower value 0.965 and 0.98 | locus YJL115W, strain asf1, stronger effect = lower value 1.02 | locus YJL129C, strain trk1, stronger effect = lower value 1.01 | locus YJL134W, strain LCB3, stronger effect = lower value 0.993 | locus YJL154C, strain vps35, stronger effect = lower value 1.02 | locus YJL164C, strain tpk1, stronger effect = lower value 0.996 | locus YJL166W, strain qcr8, stronger effect = lower value 1.02 | locus YJL168C, strain set2, stronger effect = lower value 0.976 | locus YJL187C, strain SWE1 (second series), stronger effect = lower value 0.964 | locus YJL187C, strain SWE1, stronger effect = lower value 1.01 | locus YJR043C, strain POL32, stronger effect = lower value 1.02 | locus YJR066W, strain TOR1, stronger effect = lower value 0.918
